# In PubChem BioAssay:
# The source made the active and inactive calls.
# Tests used:
# [1] = small molecules captured by biotinylated probe aFSTL3 – biochemical, small-molecule microarray, fluorescence 635/667, stem cell growth factor project, primary screen (AID 1064); conditions: higher = more signal;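 further: measures binding of the biotinylated anti-FSTL3 antibody to printed compounds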
# [2] = binders from COS7 lysate, DM2A8 probe, primary screen, torsin A project, cell lysate, small-molecule microarray, fluorescence 635/667 (AID 1065); conditions: higher = more signal, COS7 lysate expressing mutant human TOR1A
# [3] = small molecules captured by biotinylated probe aFGF2 – biochemical, small-molecule microarray, fluorescence 635/667, stem cell growth factor project, primary screen (AID 1067); conditions: higher = more signal;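 further: measures binding of biotinylated aFGF2 protein to printed compounds on slides; z-score merges feature fluorescence and signal-to-noise across triplicate slides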
# [4] = small molecules captured by biotinylated probe aFGF10 – biochemical, small-molecule microarray, fluorescence 635/667, stem cell growth factor project, primary screen (AID 1071); conditions: higher = more signal;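 further: score merges 667 nm spot intensity and signal to noise from triplicate slides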
# [5] = target: Neurogenic locus notch homolog protein 2 (Homo sapiens) (UniProt Q04721); assay: small molecules binding Notch2 protein – biochemical, small-molecule microarray, 635 nm fluorescence, stem cell growth factors, primary screen (AID 1073); conditions: higher = more signal
# Sequence of Neurogenic locus notch homolog protein 2 (Homo sapiens) (Q04721 whole entry, looked up, canonical isoform): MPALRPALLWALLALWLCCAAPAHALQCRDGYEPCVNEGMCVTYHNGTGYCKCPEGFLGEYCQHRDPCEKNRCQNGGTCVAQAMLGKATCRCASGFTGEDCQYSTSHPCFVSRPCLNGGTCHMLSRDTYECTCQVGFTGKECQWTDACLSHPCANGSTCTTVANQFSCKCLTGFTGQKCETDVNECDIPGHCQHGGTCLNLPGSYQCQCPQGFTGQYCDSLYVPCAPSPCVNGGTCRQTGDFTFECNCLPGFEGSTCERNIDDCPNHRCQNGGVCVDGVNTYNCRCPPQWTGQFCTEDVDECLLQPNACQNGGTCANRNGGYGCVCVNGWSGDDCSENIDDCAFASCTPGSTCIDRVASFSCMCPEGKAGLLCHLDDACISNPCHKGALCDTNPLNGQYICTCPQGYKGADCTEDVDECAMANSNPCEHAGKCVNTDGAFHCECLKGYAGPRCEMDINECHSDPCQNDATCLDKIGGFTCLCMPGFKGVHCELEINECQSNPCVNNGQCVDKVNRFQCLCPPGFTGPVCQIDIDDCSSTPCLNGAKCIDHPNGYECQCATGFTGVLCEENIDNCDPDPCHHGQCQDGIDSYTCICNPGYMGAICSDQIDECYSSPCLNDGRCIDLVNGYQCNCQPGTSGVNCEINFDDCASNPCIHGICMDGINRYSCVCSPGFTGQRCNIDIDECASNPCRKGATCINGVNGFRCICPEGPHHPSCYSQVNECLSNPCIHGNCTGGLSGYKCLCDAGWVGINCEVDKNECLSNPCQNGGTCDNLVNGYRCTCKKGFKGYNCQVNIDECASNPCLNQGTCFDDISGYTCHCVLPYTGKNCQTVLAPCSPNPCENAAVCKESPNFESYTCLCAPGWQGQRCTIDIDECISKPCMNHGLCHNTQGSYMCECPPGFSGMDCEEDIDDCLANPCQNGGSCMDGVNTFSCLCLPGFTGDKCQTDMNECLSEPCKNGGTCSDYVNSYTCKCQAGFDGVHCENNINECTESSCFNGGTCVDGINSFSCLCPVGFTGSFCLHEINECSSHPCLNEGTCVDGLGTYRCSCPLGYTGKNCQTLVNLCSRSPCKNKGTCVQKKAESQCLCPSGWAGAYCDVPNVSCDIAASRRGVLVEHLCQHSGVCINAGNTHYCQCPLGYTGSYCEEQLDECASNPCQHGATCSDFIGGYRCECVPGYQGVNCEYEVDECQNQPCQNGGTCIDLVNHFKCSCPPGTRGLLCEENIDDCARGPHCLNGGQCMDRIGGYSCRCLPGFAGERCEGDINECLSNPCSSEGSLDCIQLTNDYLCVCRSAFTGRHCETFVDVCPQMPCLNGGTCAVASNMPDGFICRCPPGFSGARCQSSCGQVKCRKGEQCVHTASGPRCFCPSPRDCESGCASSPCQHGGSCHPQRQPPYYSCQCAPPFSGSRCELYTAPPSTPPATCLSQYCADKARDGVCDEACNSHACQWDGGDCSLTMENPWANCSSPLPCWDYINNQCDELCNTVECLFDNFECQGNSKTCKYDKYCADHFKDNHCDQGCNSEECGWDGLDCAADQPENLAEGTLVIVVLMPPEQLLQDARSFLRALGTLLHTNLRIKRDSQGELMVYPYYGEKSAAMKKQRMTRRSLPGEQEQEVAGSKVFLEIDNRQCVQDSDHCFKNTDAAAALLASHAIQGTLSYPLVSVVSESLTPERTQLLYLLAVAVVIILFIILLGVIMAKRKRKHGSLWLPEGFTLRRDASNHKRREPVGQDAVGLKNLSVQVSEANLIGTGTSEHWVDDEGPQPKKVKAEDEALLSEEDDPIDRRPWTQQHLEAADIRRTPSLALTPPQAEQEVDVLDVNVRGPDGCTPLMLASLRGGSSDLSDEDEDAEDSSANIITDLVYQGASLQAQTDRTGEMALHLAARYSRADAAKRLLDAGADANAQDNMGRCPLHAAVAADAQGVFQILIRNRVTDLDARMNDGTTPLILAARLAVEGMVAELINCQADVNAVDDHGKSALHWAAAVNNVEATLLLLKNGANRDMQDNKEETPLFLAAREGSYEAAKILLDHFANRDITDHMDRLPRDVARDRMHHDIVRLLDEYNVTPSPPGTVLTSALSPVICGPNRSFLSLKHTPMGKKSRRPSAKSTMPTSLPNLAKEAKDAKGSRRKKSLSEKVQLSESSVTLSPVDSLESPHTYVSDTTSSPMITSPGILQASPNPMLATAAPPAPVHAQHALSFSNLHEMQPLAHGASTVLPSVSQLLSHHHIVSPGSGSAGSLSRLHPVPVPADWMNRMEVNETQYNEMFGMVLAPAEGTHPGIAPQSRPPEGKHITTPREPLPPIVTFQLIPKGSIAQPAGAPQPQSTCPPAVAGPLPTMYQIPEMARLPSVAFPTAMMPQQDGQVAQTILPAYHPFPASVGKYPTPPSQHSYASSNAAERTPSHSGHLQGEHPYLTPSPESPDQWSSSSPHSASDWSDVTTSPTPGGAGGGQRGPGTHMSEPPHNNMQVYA
# [6] = target: Pro-neuregulin-1, membrane-bound isoform (Homo sapiens) (UniProt Q02297); assay: small molecules binding neuregulin-1 protein – biochemical, small-molecule microarray, fluorescence 635/667, psychiatric disease protein project, primary screen (AID 1075); conditions: NRG1 binding, 635 nm fluorescence, higher = more signal;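 further: score combines 667 nm spot fluorescence with signal to noise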
# Sequence of Pro-neuregulin-1, membrane-bound isoform (Homo sapiens) (Q02297 whole entry, looked up, the tested form may be a part, canonical isoform): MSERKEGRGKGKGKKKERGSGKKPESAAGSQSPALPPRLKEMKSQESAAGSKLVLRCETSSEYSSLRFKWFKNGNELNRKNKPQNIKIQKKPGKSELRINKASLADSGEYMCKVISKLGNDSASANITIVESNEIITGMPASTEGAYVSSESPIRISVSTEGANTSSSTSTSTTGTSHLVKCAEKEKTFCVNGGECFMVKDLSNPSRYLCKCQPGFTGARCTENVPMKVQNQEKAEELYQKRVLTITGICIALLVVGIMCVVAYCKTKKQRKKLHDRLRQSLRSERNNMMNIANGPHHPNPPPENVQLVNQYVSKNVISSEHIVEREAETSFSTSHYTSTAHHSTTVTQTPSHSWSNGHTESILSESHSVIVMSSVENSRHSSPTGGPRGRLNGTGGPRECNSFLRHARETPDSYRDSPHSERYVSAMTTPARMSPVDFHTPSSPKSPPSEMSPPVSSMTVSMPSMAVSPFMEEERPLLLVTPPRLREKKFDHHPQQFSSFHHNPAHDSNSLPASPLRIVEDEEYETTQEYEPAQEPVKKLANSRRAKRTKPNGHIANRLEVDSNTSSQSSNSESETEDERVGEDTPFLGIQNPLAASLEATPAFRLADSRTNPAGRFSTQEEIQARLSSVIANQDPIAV
# [7] = system: Neuregulin-1 EGF-like domain; assay: small molecules binding NRG1 EGF domain – biochemical, small-molecule microarray, 635 nm fluorescence, primary screen (AID 1081); conditions: higher = more signal;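 further: binding of the protein to compounds printed on small-molecule microarray slides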
# [8] = FRG1 expression reporter modulators in myotubes – cell-based, C2C12 myotubes, firefly/Renilla luciferase, luminescence, FRG1 inhibition for FSHD, primary screen (AID 1084); conditions: FRG1 promoter luciferase, higher = more signal, called active from +8 up or from −8 down
# [9] = small molecules captured by biotinylated probe aFST – biochemical, small-molecule microarray, fluorescence 635/667, stem cell growth factor project, primary screen (AID 1086); conditions: higher = more signal;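 further: score merges 667 nm fluorescence with signal-to-noise of each printed compound spot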
# [10] = binders of probe aHhip on microarray, primary screen, stem cell growth factor project, biochemical, small-molecule microarray, fluorescence 635/667 (AID 1087); conditions: higher = more signal;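 further: score merges spot fluorescence at 667nm with spot signal to noise ratio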
# [11] = system: PRMT1 (protein arginine N-methyltransferase 1); assay: small molecules binding arginine methyltransferase PRMT1 – biochemical, small-molecule microarray, 635 nm fluorescence, primary screen (AID 1088); conditions: higher = more signal;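 further: binding of Prmt1 protein to compounds spotted on small-molecule microarray slides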
# [12] = growth effects on S. cerevisiae YJM789 – YJM789 clinical isolate, OD600, 24 h, basal, primary screen (AID 1089); conditions: higher = more signal, called active from +8 up or from −8 down;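 further: growth of clinical yeast isolate S. cerevisiae YJM 789 seeded 1000 cells per well; test concentration not given here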
# [13] = S. pombe growth modifiers, basal conditions – strain 972, OD600, 24 h, no modulator, primary screen (AID 1090);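 further: basal condition with compound alone and no growth modifier present; test concentration not given here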; conditions: S. pombe 972 growth, higher = more signal, called active from +8 up or from −8 down
# [14] = budding yeast growth modifiers under rapamycin – strain BY4716, OD600, 96 h, primary screen (AID 1091); further: test concentration not given here; conditions: S. cerevisiae BY4716 + rapamycin, higher = more signal, called active from +8 up or from −8 down
# [15] = target: Torsin-1A-interacting protein 2 (Homo sapiens) (UniProt Q8NFQ8); assay: small molecules binding lysate-expressed LULL1 – cell lysate, human LULL1 lysate, 635/667 nm fluorescence, primary screen (AID 1092); conditions: small-molecule microarray, hLULL1 lysate binding, 635 nm fluorescence; higher = more signal;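 further: probe is lysate of COS7 cells overexpressing human LULL1; score merges per-feature 667 nm fluorescence with signal-to-noise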
# Sequence of Torsin-1A-interacting protein 2 (Homo sapiens) (Q8NFQ8 whole entry, looked up): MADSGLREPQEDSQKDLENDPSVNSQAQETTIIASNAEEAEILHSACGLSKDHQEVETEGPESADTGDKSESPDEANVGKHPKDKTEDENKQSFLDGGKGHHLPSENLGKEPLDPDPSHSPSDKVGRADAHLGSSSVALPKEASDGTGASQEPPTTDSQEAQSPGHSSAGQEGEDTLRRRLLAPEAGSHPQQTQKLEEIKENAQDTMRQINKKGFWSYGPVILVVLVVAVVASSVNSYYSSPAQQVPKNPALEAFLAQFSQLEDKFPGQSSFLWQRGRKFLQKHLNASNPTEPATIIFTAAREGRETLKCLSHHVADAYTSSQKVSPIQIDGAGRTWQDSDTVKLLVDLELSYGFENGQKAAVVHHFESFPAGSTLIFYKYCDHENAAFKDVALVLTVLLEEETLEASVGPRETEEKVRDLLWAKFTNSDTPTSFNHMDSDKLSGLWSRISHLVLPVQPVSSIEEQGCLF
# [16] = optical density change of DRC41 E. coli – strain DRC41, OD650, 24 h, E. coli filamentation project, primary screen (AID 1093);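 further: MC1000 strain lacking acrAB efflux and sulA so SOS filamentation is blocked; test concentration not given here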; conditions: E. coli DRC41 growth, higher = more signal, called active from +8 up or from −8 down
# [17] = probe aLefty2 binding to arrayed compounds – biochemical, biotinylated probe, 635/667 nm fluorescence, primary screen (AID 1094); conditions: small-molecule microarray, higher = more signal;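 further: score merges spot fluorescence near 667 nm with spot signal-to-noise ratio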
# [18] = system: Noggin (protein binding on small-molecule microarray); assay: small molecules binding Noggin protein – biochemical, 635/667 nm fluorescence, primary screen (AID 1095); conditions: 635 nm fluorescence, higher = more signal;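 further: score merges 667 nm feature fluorescence with signal to noise over triplicate slides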
# [19] = target: Neurogenic locus notch homolog protein 3 (Homo sapiens) (UniProt Q9UM47); assay: small molecules binding NOTCH3 protein – biochemical, 635/667 nm fluorescence, primary screen (AID 1096); conditions: small-molecule microarray, 635 nm fluorescence, higher = more signal
# [20] = probe aEGFR binding to arrayed compounds – biochemical, biotinylated probe, 635/667 nm fluorescence, primary screen (AID 1097); conditions: small-molecule microarray, higher = more signal;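 further: probe is a biotinylated anti-EGFR antibody binding compounds printed on slides; score combines fluorescence near 667 nm and signal to noise of each spot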
smiles,measurement,setting,value
COc1ccc(O[C@@H]2[C@H](O)CO[C@@H]2C=Cc2ccccc2)cc1,composite z-score,[1],-0.277
same,composite z-score,[2],0.232
same,composite z-score,[3],-0.0482
same,composite z-score,[4],0.336
same,composite z-score,[5],-0.0587
same,composite z-score,[6],0.46
same,composite z-score,[7],0.102
same,z-score,[8],-0.136 (inactive)
same,composite z-score,[9],0.0116
same,composite z-score,[10],0.281
same,composite z-score,[11],0.123
same,z-score,[12],-0.565 (inactive)
same,z-score,[13],-1.51 (inactive)
same,z-score,[14],0.0945 (inactive)
same,composite z-score,[15],0.11
same,z-score,[16],0.0038 (inactive)
same,composite z-score,[17],-0.238
same,composite z-score,[18],0.135
same,composite z-score,[19],0.0877
same,composite z-score,[20],-0.163
COC(=O)[C@@H]1CC[C@H](C)[C@@H](c2ccc(C)cc2)N1C(=O)c1ccc(C=NO[C@@H]2O[C@H](COC(C)=O)[C@@H](OC(C)=O)[C@H](OC(C)=O)[C@H]2OC(C)=O)cc1,composite z-score,[1],-0.241
same,composite z-score,[2],0.427
same,composite z-score,[3],-0.0985
same,composite z-score,[4],0.514
same,composite z-score,[5],0.527
same,composite z-score,[6],0.0818
same,composite z-score,[7],0.319
same,z-score,[8],0.861 (inactive)
same,composite z-score,[9],0.337
same,composite z-score,[10],0.0749
same,composite z-score,[11],1.43
same,z-score,[12],1.26 (inactive)
same,z-score,[13],-0.631 (inactive)
same,z-score,[14],0.876 (inactive)
same,composite z-score,[15],0.475
same,z-score,[16],-1.3 (inactive)
same,composite z-score,[17],-0.0873
same,composite z-score,[18],0.199
same,composite z-score,[19],0.864
same,composite z-score,[20],0.129
COc1ccc(O[C@H]2C=C[C@@H](c3ccccc3)O[C@@H]2COC(=O)CCC(C)=NOC[C@@H](O)[C@H]2O[C@@H]3OC(C)(C)O[C@@H]3[C@H]2O)cc1,composite z-score,[1],-0.522
same,composite z-score,[2],0.62
same,composite z-score,[3],-0.102
same,composite z-score,[4],0.497
same,composite z-score,[5],0.624
same,composite z-score,[6],0.0094
same,composite z-score,[7],0.724
same,z-score,[8],0.452 (inactive)
same,composite z-score,[9],0.659
same,composite z-score,[10],-0.0994
same,composite z-score,[11],1.34
same,z-score,[12],0.671 (inactive)
same,z-score,[13],0.0839 (inactive)
same,z-score,[14],-0.37 (inactive)
same,composite z-score,[15],1.48
same,z-score,[16],0.875 (inactive)
same,composite z-score,[17],-0.103
same,composite z-score,[18],1.41
same,composite z-score,[19],0.763
same,composite z-score,[20],-0.0592
CC(C)CON=C1C[C@@H](O)[C@@H](O)[C@@H]2[C@@H]3C(=O)N(C4CCCCC4)C(=O)[C@@H]3CC[C@@H]12,composite z-score,[1],-0.216
same,composite z-score,[2],1.2
same,composite z-score,[3],-0.0955
same,composite z-score,[4],0.0675
same,composite z-score,[5],-0.0187
same,composite z-score,[6],1.45
same,composite z-score,[7],-0.115
same,z-score,[8],-0.0468 (inactive)
same,composite z-score,[9],-0.0424
same,composite z-score,[10],-0.0994
same,composite z-score,[11],-0.0785
same,z-score,[12],0.4 (inactive)
same,z-score,[13],-0.513 (inactive)
same,z-score,[14],0.423 (inactive)
same,composite z-score,[15],1.64
same,z-score,[16],-0.233 (inactive)
same,composite z-score,[17],-0.302
same,composite z-score,[18],0.0295
same,composite z-score,[19],-0.519
same,composite z-score,[20],-0.154
COC(=O)NCC=Cc1nc(CCCO)co1,composite z-score,[1],-0.596
same,composite z-score,[2],0.273
same,composite z-score,[3],-0.0174
same,composite z-score,[4],0.525
same,composite z-score,[5],0.623
same,composite z-score,[6],0.177
same,composite z-score,[7],0.414
same,z-score,[8],-0.435 (inactive)
same,composite z-score,[9],0.0512
same,composite z-score,[10],-0.287
same,composite z-score,[11],-0.227
same,z-score,[12],0.084 (inactive)
same,z-score,[13],0.211 (inactive)
same,z-score,[14],0.214 (inactive)
same,composite z-score,[15],0.39
same,z-score,[16],0.423 (inactive)
same,composite z-score,[17],-0.0139
same,composite z-score,[18],0.501
same,composite z-score,[19],0.903
same,composite z-score,[20],0.0678
CCCCC#C[C@@H]1C=C[C@H](OC(C)=O)[C@@H](COC(C)=O)O1,composite z-score,[1],-0.515
same,composite z-score,[2],0.37
same,composite z-score,[3],-0.112
same,composite z-score,[4],0.319
same,composite z-score,[5],0.617
same,composite z-score,[6],0.304
same,composite z-score,[7],0.0329
same,z-score,[8],-1.28 (inactive)
same,composite z-score,[9],0.0643
same,composite z-score,[10],-0.134
same,composite z-score,[11],0.59
same,z-score,[12],0.248 (inactive)
same,z-score,[13],-3.45 (inactive)
same,z-score,[14],-1.25 (inactive)
same,composite z-score,[15],0.456
same,z-score,[16],0.325 (inactive)
same,composite z-score,[17],-0.116
same,composite z-score,[18],0.216
same,composite z-score,[19],0.848
same,composite z-score,[20],0.0251
C[C@H](ON=C1[C@H]2CCn3c(=O)n(-c4ccccc4)c(=O)n3[C@H]2[C@H](O)[C@@H]2O[C@H]12)c1cn([C@H](CO)Cc2ccccc2)nn1,composite z-score,[1],-0.317
same,composite z-score,[2],0.386
same,composite z-score,[3],-0.0189
same,composite z-score,[4],0.347
same,composite z-score,[5],0.862
same,composite z-score,[6],-0.0139
same,composite z-score,[7],0.764
same,z-score,[8],0.68 (inactive)
same,composite z-score,[9],0.138
same,composite z-score,[10],1.13
same,composite z-score,[11],0.171
same,z-score,[12],-0.915 (inactive)
same,z-score,[13],-0.348 (inactive)
same,z-score,[14],-0.173 (inactive)
same,composite z-score,[15],0.664
same,z-score,[16],0.547 (inactive)
same,composite z-score,[17],-0.175
same,composite z-score,[18],0.222
same,composite z-score,[19],0.518
same,composite z-score,[20],0.0544
COc1cccc([C@@H]2Oc3ccc(OC)cc3C(=O)[C@H]2O)c1,composite z-score,[1],-0.457
same,composite z-score,[2],0.0796
same,composite z-score,[3],0.0288
same,composite z-score,[4],0.209
same,composite z-score,[5],0.5
same,composite z-score,[6],0.788
same,composite z-score,[7],1.04
same,z-score,[8],7.25 (inactive)
same,composite z-score,[9],-0.0662
same,composite z-score,[10],-0.0994
same,composite z-score,[11],0.597
same,z-score,[12],-2.23 (inactive)
same,z-score,[13],-4.98 (inactive)
same,z-score,[14],-2.1 (inactive)
same,composite z-score,[15],0.704
same,z-score,[16],0.349 (inactive)
same,composite z-score,[17],-0.173
same,composite z-score,[18],0.052
same,composite z-score,[19],0.415
same,composite z-score,[20],-0.0697
O=C1OCCC=C1C(O)CCc1ccccc1 (stereo not given),composite z-score,[1],-0.209
same,composite z-score,[2],0.652
same,composite z-score,[3],-0.0885
same,composite z-score,[4],0.37
same,composite z-score,[5],0.327
same,composite z-score,[6],-0.192
same,composite z-score,[7],0.375
same,z-score,[8],0.667 (inactive)
same,composite z-score,[9],0.285
same,composite z-score,[10],-0.0645
same,composite z-score,[11],-1.06
same,z-score,[12],-0.857 (inactive)
same,z-score,[13],-0.113 (inactive)
same,z-score,[14],-0.665 (inactive)
same,composite z-score,[15],-0.119
same,z-score,[16],0.353 (inactive)
same,composite z-score,[17],-0.0324
same,composite z-score,[18],0.433
same,composite z-score,[19],0.67
same,composite z-score,[20],0.0009
O=C1CCCC=C1C(CCc1ccccc1)OC(=O)c1ccc(Br)cc1 (stereo not given),composite z-score,[1],-0.351
same,composite z-score,[2],0.0329
same,composite z-score,[3],-0.0841
same,composite z-score,[4],0.335
same,composite z-score,[5],0.047
same,composite z-score,[6],-0.532
same,composite z-score,[7],-0.529
same,z-score,[8],3.31 (inactive)
same,composite z-score,[9],-0.205
same,composite z-score,[10],-0.137
same,composite z-score,[11],-0.429
same,z-score,[12],-0.596 (inactive)
same,z-score,[13],-2.94 (inactive)
same,z-score,[14],-2.46 (inactive)
same,composite z-score,[15],-0.699
same,z-score,[16],0.037 (inactive)
same,composite z-score,[17],-0.159
same,composite z-score,[18],0.354
same,composite z-score,[19],-0.445
same,composite z-score,[20],-0.12
